Bioassay records: PubChem, National Center for Advancing Translational Sciences (NCATS)
An excerpt weighted towards active compounds, which were near 7.9% of everything screened.
HT1080-NT tox: kills 2HG-producing HT-1080-NT fibrosarcoma cells. AID 686970. 360,000 tested, 1.6% active. Potency, µM (highest dose often 46.1 µM), for the others: top-dose activity, negative = less viability, usual class: cytotoxic. HT-1080-NT fibrosarcoma viability, CellTiter-Glo ATP luminescence, 48 h;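 further: NT is the 2HG producing partner of a matched IDH1 knockdown line; 0% = DMSO-treated cells and -100% = media-only wells without cells; nearly all actives have a fitted effect of over 55% in size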
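HT-1080-NT fibrosarcoma cells (2HG-overproducing), 750 cells/well in RPMI with 5% FBS, dosed after 2 h and incubated 48 h at 37C. CellTiter-Glo luminescence normalized to DMSO and no-cell wells; concentration-response curves fitted and classed.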
HT1080 IDH1KD tx: toxicity to HT-1080 IDH1 knockdown cells (counter line) | HT-1080 IDH1 knockdown viability, ATP luminescence, 48 h | Potency, µM (highest dose often 46.1 µM), for the others: top-dose activity, negative = toxicity, hits mostly cytotoxic | 360,000 tested, 2% active | AID 686971;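 further: 0% = DMSO wells and -100% = cell-free medium wells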
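CellTiter-Glo luminescence after 48 h compound exposure at 37 degrees C of IDH1-knockdown HT-1080 cells in 5% FBS RPMI. %Activity scaled between DMSO wells and cell-free media wells, with curves fitted and assigned curve classes.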
KB-3-1 tox: kills parental KB-3-1 adenocarcinoma cells | KB-3-1 viability, CellTiter-Glo ATP luminescence, 72 h | AID 1347075 | 400,000 tested, 1.4% active | Potency, µM (highest dose often 46.1 µM), usual class: cytotoxic; further: on the % scale 0 is the no-effect control and ±100 the full control effect; nearly all actives have a fitted effect of over 60% in size
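Viability of parental KB-3-1 cells, measured by CellTiter-Glo luminescence, followed a 72 h incubation at 37 °C with pinned compounds in phenol-red-free DMEM containing 10% FBS.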
MCF10A rerep: induces DNA re-replication in MCF 10a normal breast cells | MCF 10A DNA re-replication, Hoechst nuclear intensity, 48 h | Potency, µM (highest dose often 46.1 µM), inactives show at the highest dose activity, positive = re-replication, hits mostly activators | 350,000 tested, 2.9% active; further: % of control where 0% means no effect; nearly all actives have a fitted effect of over 50% in size
KB-V1 cytotox: KB-V1 MDR subline cytotoxicity; 400,000 tested, 3.4% active; Potency, µM (titrated, usually from 46.1 µM), actives largely listed as cytotoxic; KB-V1 MDR cells viability, CellTiter-Glo, 72 h; further: on the % scale 0 is the no-effect control and ±100 the full control effect; nearly all actives have a fitted effect of over 60% in size
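KB-V1 cells (P-gp-expressing MDR subline of KB-3-1) in phenol-red-free DMEM with 10% FBS were exposed to library compounds over a concentration series for 72 h at 37 degrees C. Viability read by CellTiter-Glo luminescence; concentration-effect curves fitted after normalization.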
SW480 rereplic: DNA re-replication induction in SW480 cells. SW480 DNA re-replication, Hoechst DNA content imaging, 48 h. Potency, µM (titrated, usually from 46.1 µM), for the others: top-dose re-replication activation, most hits filed as activators. 340,000 tested, 1.8% active. AID 624297; further: % of control where 0% means no effect; nearly all actives have a fitted effect of over 55% in size
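Cells (250 per well) received 23 nL compound or DMSO by pin tool and were kept 48 hr at 37 C, 5% CO2. Nuclei were then stained with Hoechst for 40 min and scanned for DNA content.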
* marks the source's active call; other numbers are inactive results; i = inactive; u = inconclusive; x = not tested or not shown; [ ] = remark or other dose. The call rests on the fitted dose curve; in most records, active means well fitted curve in the direction sought with a large enough effect; inconclusive means small, poorly fitted or top-dose-only effect, or another doubt; inactive means no such curve, though single readings can be large; an effect the other way counts as inactive or inconclusive. Potency means the concentration at half of the fitted maximal effect.

SMILES	HT1080-NT tox	HT1080 IDH1KD tx	KB-3-1 tox	MCF10A rerep	KB-V1 cytotox	SW480 rereplic
O=C(CCC(=O)Nc1cc(C(F)(F)F)ccc1Cl)N/N=C\c1cc([N+](=O)[O-])ccc1O	u	-13.2%	i	u	i	14.6µM*
CN(C)CCCNc1oc(/C=C/c2cccs2)nc1S(=O)(=O)c1ccccc1	-11.3%	-1.5%	i	u	i	11.6µM*
O=C(CSc1nc2ccccc2c(=O)[nH]1)Nc1ccc([N+](=O)[O-])cc1	u	9.2µM*	u	u	u	u
CCOc1ccc(OCC)c(NC(=O)CSc2nc3c(c(=O)n(C)c(=O)n3C)n2CC)c1	4.4%	-9.2%	i	-10.5%	u	-5.1%
S=c1[nH]c2ccccc2n1CCc1ccccc1	x	x	i	x	i	x
CC(=O)Nc1ccc(N(C(=O)Cc2c[nH]c3ccccc23)C(C(=O)NC2CCCCC2)c2ccco2)cc1 (centres undefined)	-7.7%	-9.7%	i	2.9%	i	0.9%
Cc1nc2c(cnn2-c2ccccc2Cl)c(=O)n1-c1ccc(N2CCC(C)CC2)cc1	-10.0%	-27.1%	16.4µM*	4.0%	6.51µM*	-0.8%
COc1ccccc1N=C1NC(=O)/C(=C/c2ccc(N(C)C)cc2)S1	7.31µM*	3.26µM*	10.3µM*	9.2µM*	7.31µM*	4.11µM*
CCNC(=O)N(CC)C[C@H]1N[C@@](C)(C(=O)OC)[C@H]2C(=O)N(Cc3ccccc3)C(=O)[C@@H]12	-0.2%	-1.4%	i	-5.1%	i	0.231µM*
COc1ccc(C2C(O)C(c3c[nH]c4ccccc34)=NN2C(=O)CCl)cc1 (centres undefined)	0.461µM*	0.651µM*	u	4.61µM*	14.6µM*	1.3µM*
O=C(NCc1ccc(F)cc1)C1CCN(c2cnccn2)CC1	-9.5%	-13.1%	i	-0.7%	i	-3.8%
Cc1noc(C)c1COc1ccccc1C(=O)NCCc1ccc(Cl)cc1	9.5%	5.5%	i	11.1%	u	-0.5%
CCOC(=O)c1c(NC(=O)CN2CCN(S(=O)(=O)c3cc(Cl)ccc3Cl)CC2)sc(C(=O)N(C)C)c1C	-20.5%	u	u	20.4%	i	-52.0%
CCOc1ccc(-c2cn3c(n2)sc2cc(C(=O)NCCCN4CCCCCC4)ccc23)cc1	x	x	i	x	u	x
COc1ccc2nc(C)cc(N/N=C/c3ccc(F)cc3)c2c1	2.91µM*	4.61µM*	25.9µM*	23.1µM*	u	16.4µM*
CCC(CO)[n+]1c(C)cc(/C=C2\Sc3ccccc3N2Cc2ccccc2)cc1C (centres undefined)	3.26µM*	3.26µM*	1.64µM*	u	i	u
Cc1[nH]c2ccccc2c1NC(=O)CN1CCN(c2cccc(C(F)(F)F)c2)CC1	18.4µM*	u	i	u	i	u
Oc1ccc(Cl)cc1C1C=C(c2ccc3c(c2)OCO3)NC(c2ccc(C(F)(F)F)cc2)N1 (centres undefined)	x	x	u	x	i	x
Cc1ccccc1NC(=O)c1nc(SCc2ccccc2F)ncc1Cl	x	x	u	x	i	x
COc1cc(CNCCCN2CCOCC2)c(Br)cc1OCC(=O)Nc1ccccc1C	-25.4%	-18.9%	i	14.6µM*	i	u
O=C(NCc1ccc(Cl)cc1)C1(c2cccs2)CCOCC1	x	x	i	x	i	x
Oc1ccc(N=Nc2c(O)ccc3ccccc23)cc1	11.2µM*	u	i	-5.1%	u	1.3%
CCOc1ccc(-c2nnn(CC(=O)NCc3ccco3)n2)cc1OCC	12.4%	7.9%	i	-8.5%	i	-3.3%
Cc1ccc(NC(=O)CSCC(=O)N(C)Cc2ccc(Cl)c(Cl)c2)cc1	-9.6%	1.5%	i	2.0%	18.4µM*	-5.2%
O=C1/C(=C/c2ccc(S(=O)(=O)O)cc2S(=O)(=O)O)CCc2ccccc21	25.4%	7.9%	i	x	u	x
SMILES	HT1080-NT tox	HT1080 IDH1KD tx	KB-3-1 tox	MCF10A rerep	KB-V1 cytotox	SW480 rereplic
N#C/C(=C\c1cc(Br)c(O)c(Br)c1)c1nc2ccccc2c(=O)[nH]1	x	x	i	x	i	x
O=C(Nc1cccc2ncccc12)c1ccc([N+](=O)[O-])o1	16.4µM*	14.6µM*	i	4.61µM*	u	1.46µM*
COc1ccc(NC(=O)c2cc(S(=O)(=O)N3CCOCC3)ccc2N2CCOCC2)cc1	6.1%	14.4%	x	10.1%	x	13.8%
[O-][N+]12CCCc3cccc(c31)CCC2	x	x	i	x	i	x
COc1ccccc1NC(=O)Nc1ccc2c(c1)CCC2	3.3%	4.8%	i	1.9%	i	-4.1%
Cc1cc(C)n(-c2nc(SCCN(C)C)c3c4c(sc3n2)COC(C)(C)C4)n1	17.8µM*	u	i	u	u	u
CC(=O)Nc1ccccc1OC1=N[S+](=O)([O-])c2ccccc21	x	x	u	x	i	x
CN(C(=O)Cn1cc(S(=O)(=O)Cc2ccccc2Cl)c2ccccc21)c1ccccc1	x	x	i	x	i	x
CC(CC(=O)Nc1ccc2c(c1)c(=O)n(C)n2-c1ccc2ccccc2c1)C(F)(F)F (centres undefined)	u	u	5.8µM*	x	5.8µM*	x
Cc1ccc(C(C)C)c(OCc2nn(CC(=O)c3ccc(OC(F)F)cc3)c3[n+]2CCCCC3)c1	14.6µM*	18.4µM*	u	47.4%	i	-5.6%
Cc1ccc(NNC(=O)c2cc(C)on2)c(C)c1	u	8.2µM*	i	19.7%	i	-9.8%
CCOC(=O)c1ccccc1NS(=O)(=O)c1ccc(OCC)cc1	7.08µM*	2.24µM*	u	13µM*	u	11.6µM*
O=C(COc1ccc(Cl)cc1Cl)NNC(=S)Nc1ccc(F)cc1	-10.7%	-4.1%	i	14.7%	20.6µM*	-0.9%
BrC(=C\c1ccccc1)/C=N/N1CCN(c2ccccn2)CC1	-3.0%	-27.3%	i	20.6µM*	u	u
N#Cc1c(-c2ccccc2)c(-c2ccccc2)nn(CC(=O)NNC(=O)Nc2ccc(Cl)c(Cl)c2)c1=O	20.6µM*	14.6µM*	u	u	i	u
O=C(Nc1ccccc1N1CCOCC1)c1ccccc1NS(=O)(=O)c1ccc(F)c(F)c1	18.4µM*	u	u	u	u	8.9%[9.22 µM]
O=c1c2c(-c3ccc(Cl)cc3)ccnc2[nH]n1-c1ccccc1	x	x	i	x	i	x
Cc1cccc(C(=O)OCc2cc(=O)n3nc(C4CC4)sc3n2)c1	x	x	i	x	i	x
CCC[C@H]1COCCS(=O)(=O)N1Cc1cccc(F)c1	x	x	i	x	i	x
